Source: PubChem (National Center for Advancing Translational Sciences (NCATS))
NPC1 prom act – NPC1 promoter activation; Potency, µM (highest dose often 9.22 µM), most hits filed as activators; actives 2.4% (n = 320,000); Huh7 NPC1 promoter luciferase reporter, 24 h; note: nearly all actives have a fitted effect of over 60% in size
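Luminescence read-out of NPC1 promoter-driven luciferase in stably transfected Huh7 cells; compounds delivered in DMSO and left 24 h at 37C, 5% CO2, qHTS titration format.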
p53 reactivator – mutant p53 re-activation in reporter cells | H1299 p53-A138V BP100-luciferase reporter, luminescence, 24 h | actives 0.063% (n = 320,000) | Potency, µM (titrated, usually from 92.2 µM), actives largely listed as activators; note: nearly all actives have a fitted effect of over 45% in size
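H1299 (p53-null), stable ts p53-A138V + BP100-Luc; 1000 cells/well, Opti-MEM/10% FBS; cpd 4 pt, 1:5; 24 h, 37 deg C, 5% CO2; detection reagent 10 min RT; luminescence.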
SMN2 splice enh – enhancers of SMN2 splice variant expression | HEK293 SMN2-luciferase splicing reporter, luminescence, 30-36 h | actives 2.8% (n = 210,000) | Potency, µM (top dose mostly 46.1 µM), usual class: activators; note: nearly all actives have a fitted effect of over 55% in size
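HEK293 cells carry an SMN2 minigene-luciferase reporter in which exon 7 inclusion puts luciferase in frame. Cells were seeded at 2000 cells/well, attached for 10-12 hours, then exposed to compounds for 30-36 hours at 37C before ONE-Glo luminescence.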
Rab9 promoter act – activators of Rab9 promoter; Huh7 Rab9 promoter-luciferase reporter, luminescence, 24 h; Potency, µM (doses to about 9.22 µM), actives largely listed as activators; actives 2.8% (n = 320,000); AID 485297; note: nearly all actives have a fitted effect of over 60% in size
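Steps: seed 1500 Huh7 Rab9-luc cells per well, rest 2 h at 37 °C; add compound in DMSO; incubate 24 h; add luciferase reagent, 10 min ambient; read luminescence.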
FLuc modulator – counter-screen for miR-21 project: firefly luciferase inhibitors or activators | Potency, µM (top dose mostly 57.5 µM), most hits filed as inhibitors | actives 6.9% (n = 360,000) | P08659 | AID 588342 | purified FLuc, Km substrates, luminescence inhibition; note: nearly all actives have a fitted effect of over 55% in size
Target sequence (P08659 whole entry, looked up): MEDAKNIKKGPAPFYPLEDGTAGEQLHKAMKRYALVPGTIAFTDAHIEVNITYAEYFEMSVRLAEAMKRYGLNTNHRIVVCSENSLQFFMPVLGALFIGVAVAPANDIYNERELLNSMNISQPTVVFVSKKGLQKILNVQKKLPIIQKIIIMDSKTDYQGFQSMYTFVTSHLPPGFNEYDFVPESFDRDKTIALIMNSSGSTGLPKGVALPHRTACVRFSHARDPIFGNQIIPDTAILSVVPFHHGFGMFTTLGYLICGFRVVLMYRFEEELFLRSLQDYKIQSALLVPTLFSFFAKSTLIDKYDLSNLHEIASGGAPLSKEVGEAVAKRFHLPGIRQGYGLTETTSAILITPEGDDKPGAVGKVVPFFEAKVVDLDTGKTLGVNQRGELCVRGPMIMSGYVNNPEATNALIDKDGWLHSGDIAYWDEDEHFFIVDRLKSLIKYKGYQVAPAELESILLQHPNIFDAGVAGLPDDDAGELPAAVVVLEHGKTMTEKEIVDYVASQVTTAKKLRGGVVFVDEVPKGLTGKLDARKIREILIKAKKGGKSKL
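Biochemical qHTS of compounds, final roughly 60 µM downward over six points, against 10 nM purified firefly luciferase using Km concentrations of substrates (10 uM D-luciferin, 10 uM ATP) in Tris acetate pH 7.5 buffer; luminescence output.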
ELG1 genotox – inducers of genotoxicity in HEK293T ELG1-luciferase cells; HEK293T ELG1-luciferase reporter, luminescence, 16 h; Potency, µM (series often up to 46 µM), hits mostly activators; actives 1.3% (n = 330,000); AID 504466; note: nearly all actives have a fitted effect of over 60% in size
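16 hr compound incubation (37 °C, 5% CO2) of HEK293T cells carrying luciferase-tagged ELG1; luciferase then measured by ONE-Glo luminescence after 30 min at RT.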
Hits are given with their value; - = inactive; ? = inconclusive; . = not tested or not shown; [ ] = dose if it differs, or a comment. An excerpt weighted towards active compounds, which were near 7.3% of everything screened. Calls come from the whole dose curve; as a rule, active = well fitted curve in the direction sought with a large enough effect; inconclusive = small, poorly fitted or top-dose-only effect, or another doubt; inactive = no such curve, though single readings can be large; an effect the other way counts as inactive or inconclusive.

SMILES | NPC1 prom act | p53 reactivator | SMN2 splice enh | Rab9 promoter act | FLuc modulator | ELG1 genotox
Cc1ccc(S(=O)(=O)N2CCOCC2)cc1NC(=O)COC(=O)CNC(=O)c1ccc(C(C)(C)C)cc1 | - | - | ? | - | 0.95µM | -
C=CCNC(=O)c1ccccc1NC(=O)Nc1ccccc1 | - | - | - | - | 19µM | -
Cc1cn2nc(N)c3ccccc3c2n1 | - | - | - | - | - | -
O=C(OCC(=O)N1CCOCC1)c1ccc(F)cc1Cl | - | ? | . | - | - | -
O=C(Nc1ccc2c(c1)OCCO2)c1ccc(Br)cc1 | 2.5µM | - | . | 1.3µM | 1.1µM | ?
N#Cc1nc(COc2cccc(Cl)c2)oc1NCc1ccco1 | - | ? | - | ? | 19µM | ?
O=C(Nc1ccc(N2CCOCC2)c(Cl)c1)c1c(F)c(F)c(F)c(F)c1F | - | - | ? | - | - | -
O=C(N/N=C\c1ccccc1OCc1ccccc1)c1ccco1 | - | - | - | - | 21µM | -
CCOC(=O)N1CCN(C(=O)CSc2nnc(-c3cc(OC)cc(OC)c3)o2)CC1 | - | - | ? | - | - | -
Cc1nn(-c2ccccc2)c(C)c1/C=N/NC(=O)c1cnccn1 | - | - | . | - | ? | -
CN1CCCC2(CCN(C(=O)c3cccc(F)c3)CC2)C1 | . | . | - | . | . | .
Cn1c(-c2ccccc2F)cc2onc(-c3ccccc3)c2c1=O | 0.32µM | - | . | 0.4µM | 0.54µM | 0.46µM
CNC(=O)c1ccccc1NC(=O)c1c(O)c2c([nH]c1=O)CCCC2 | - | - | - | - | ? | ?
Cc1ccc2oc(-c3ccc(C)c(NC(=O)c4ccc(C(C)(C)C)cc4)c3)nc2c1 | . | . | - | . | - | .
Cc1ccc2nc(-c3cc(NC(=O)/C=C/c4ccccc4)ccc3Cl)oc2c1 | . | . | - | . | ? | .
CCOc1ccc2nc(N3CCCC(C(=O)NC4CCCC4)C3)sc2c1 (centres undefined) | ? | ? | . | ? | 3.01µM | -
COc1ccccc1NC(=O)Nc1nc(CC(=O)N2CCN(c3ccccc3OC)CC2)cs1 | - | - | . | - | 17µM | -
CCC(C(=O)OC)n1cnc2c(nnn2-c2ccc(C)cc2)c1=O (centres undefined) | - | - | . | - | - | -
COc1cc(C(=O)Nc2ccc(C(F)(F)F)cc2)ccc1OCC(=O)N1CCOCC1 | - | - | . | - | 6.75µM | -
COc1cccc(NC(=O)CNC(=O)[C@@H]2Cc3ccccc3CN2C(=O)OC(C)(C)C)c1 | - | - | . | - | - | -
O=C(Nc1ccc2c(c1)OCCO2)c1ccc(Br)o1 | 1.3µM | - | 14µM | 1.6µM | 2.1µM | ?
CC(C)(C)OC(=O)NC1CNNC1=O (centres undefined) | - | - | . | - | - | -
Cc1cccc(C(=O)O/N=C2\CCSc3ccc(C)cc32)c1 | - | - | - | - | ? | -
O=C(CCN1C(=O)/C(=C/c2ccccc2F)SC1=S)NCCCN1CCOCC1 | - | - | . | - | - | -
Cc1nc(NCCOc2ccccc2)sc1C(=O)Nc1ccccc1 | 2.8µM | - | . | ? | ? | -
SMILES | NPC1 prom act | p53 reactivator | SMN2 splice enh | Rab9 promoter act | FLuc modulator | ELG1 genotox
COc1ccc2nc(NC(=O)CSCC(=O)Nc3cc(C)on3)sc2c1 | ? | ? | . | 5.01µM | 16.9µM | ?
CCc1c(C)sc(NC(=O)c2cccs2)c1C#N | ? | - | 11.2µM | ? | 7.57µM | ?
CCOC(=O)c1c(C)[nH]c(C(=O)CSc2nc(C)cc(C)n2)c1C | - | - | - | - | - | -
Cc1ccc(C(=O)CC2(O)C(=O)N(Cc3ccccc3)c3ccccc32)c(C)c1 (centres undefined) | . | . | - | . | 19µM | .
CC(C)c1nn2c(=O)cc(COC(=O)c3cccs3)nc2s1 | . | . | . | . | 11µM | .
CCCCc1cc2c(cn1)=C(OC(=O)c1ccc(Cl)nc1)C(C)(OC(=O)CC)C(=O)C=2 (centres undefined) | . | . | -[9.22 µM] | . | . | .
CN(C)c1ccnc(-n2cccc2/C=N/OCc2ccccc2)c1C#N | - | - | - | - | - | -
COc1ccc(C(=O)c2c[nH]c3ccccc23)cc1 | . | . | ? | . | 3.38µM | .
CCOc1c(OC(C)=O)ccc(/C=C/c2ccc3cccc(OC)c3n2)c1[N+](=O)[O-] | ? | - | ? | - | 6µM | -
O=C(N/N=C/c1ccc(O)cc1)c1ccncc1 | - | - | . | -[1.84 µM] | - | -
CN1/C(=C\C(=O)c2cccs2)Sc2ccccc21 | ? | ? | . | 3.55µM | 1.51µM | ?
O=C(C1CCN(S(=O)(=O)Cc2ccccc2)CC1)N1CCN(c2ccc(F)cc2)CC1 | . | . | . | . | - | .
COc1ccc(NC(=O)c2cc3ccccc3cc2OC)cc1OC | - | - | . | - | 26.9µM | -
Cn1c(SCC(=O)Nc2ccccc2Oc2ccccc2)nnc1C1CC1 | - | - | . | - | - | -
COC(=O)c1ccccc1C(=O)N(Cc1cccnc1)CC1CCCN(C2CCCCC2)C1 (centres undefined) | - | - | . | - | - | -
O=C1OC(O)C(C(Cl)Cl)=C1Cl (centres undefined) | . | . | - | . | . | .
O=C(c1cc2ccccc2oc1=O)N(Cc1ccco1)C1CCS(=O)(=O)C1 (centres undefined) | ? | ? | - | ? | 15µM | 18µM
O=C(Nc1ccc2ccccc2n1)c1ccc(Cl)cc1 | 1µM | - | . | 0.63µM | 2.1µM | ?
C(=N\Nc1ccc2ccccc2n1)/c1ccc2c(c1)OCCO2 | - | - | - | - | 0.067µM | ?
CCN(CC)c1ccc(/C=N/NC(=O)c2ccccn2)cc1 | 0.45µM | - | . | 0.71µM | 2.4µM | ?
O=C(c1cnc2c(c1)COc1ccccc1-2)c1ccccc1O | . | . | - | . | ? | .
Cc1ccc(-c2cc(-c3n[nH]c(=S)o3)c3ccccc3n2)cc1 | - | - | - | - | 19µM | -
COc1cccc(NC(=O)Nc2ccc3c(c2)CCC3)c1 | 2.24µM | - | . | 1.58µM | 4.26µM | -
O=C(NCc1cccs1)c1ccc(CSc2nc3cccnc3n2Cc2ccccc2F)cc1 | . | . | . | . | - | .
CCCCOC(=O)c1[nH]c2c(c1C)C(=O)CC(c1cc(OC)c(OC)c(OC)c1)C2 (centres undefined) | - | - | - | - | - | -
SMILES | NPC1 prom act | p53 reactivator | SMN2 splice enh | Rab9 promoter act | FLuc modulator | ELG1 genotox
CCN(CC(=O)Nc1ccc(C(C)=O)cc1)CC(=O)Nc1ccccc1C(F)(F)F | - | - | . | - | - | -
COc1ccc(NC2CCCN(C(=O)CN3CCOC3=O)C2)cc1OC (centres undefined) | - | - | . | - | - | -
COC(=O)C1=C(C(=O)OC)[C@@H]2N(Cc3ccccc3)c3ccccc3[C@@]23C[C@@H](C(=O)OC)N(S(=O)(=O)c2ccc(C#N)cc2)C3=N1 | . | . | -[9.22 µM] | . | . | .
COc1cccc(Nc2ncc3nc(-c4cc(F)cc(F)c4)c(=O)n(CCC#N)c3n2)c1 | . | . | - | . | . | .
COc1ccc(/C=N/Nc2ccc([N+](=O)[O-])cc2)cc1O | - | ? | . | ? | 7.6µM | 12µM
O=C(NCCC1=CCCCC1)c1ccc(F)cc1 | 0.398µM | ? | 7.08µM | 0.447µM | 2.13µM | ?
CCN(c1ccc(NC(=O)COC(=O)c2ccc3ccccc3n2)cc1)C(C)C | - | - | - | - | 15.1µM | -
Cc1noc(NS(=O)(=O)c2ccc(NC(=O)c3ccc(Br)cc3)cc2)c1C | . | . | - | . | 21.3µM | .
C=CCNC(=O)c1onc(CSc2ccccn2)c1C(=O)NCC=C | - | - | . | - | - | -
CCOC(=O)c1[nH]c2ccc(C)cc2c1NC(=O)CN1CCCCC1 | - | - | - | - | - | -
Clc1ccc(OCc2nc(-c3ccncc3)no2)c(Br)c1 | 1.3µM | ? | 3.2µM | 0.71µM | 2.1µM | ?
O=C(Nc1nnc(S(=O)(=O)N2CCCc3ccccc32)s1)c1ccccc1Br | . | . | . | . | - | .
